Data on six molecules can be found in PubChem BioAssay.

Active and inactive are the calls of the source.

Test [1] is described as follows: small molecules captured by biotinylated probe aFSTL3 – biochemical, small-molecule microarray, fluorescence 635/667, stem cell growth factor project, primary screen (AID 1064).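 Also: measures binding of the biotinylated anti-FSTL3 antibody to printed compounds.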 The note with it: higher = more signal.
Test [2] in a line: binders from COS7 lysate, DM2A8 probe, primary screen, torsin A project, cell lysate, small-molecule microarray, fluorescence 635/667 (AID 1065). To be noted: higher = more signal, COS7 lysate expressing mutant human TOR1A.
Test [3] is described as follows: small molecules captured by biotinylated probe aFGF2 – biochemical, small-molecule microarray, fluorescence 635/667, stem cell growth factor project, primary screen (AID 1067).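 Also: measures binding of biotinylated aFGF2 protein to printed compounds on slides; z-score merges feature fluorescence and signal-to-noise across triplicate slides.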 The note with it: higher = more signal.
Test [4] in a line: small molecules captured by biotinylated probe aFGF10 – biochemical, small-molecule microarray, fluorescence 635/667, stem cell growth factor project, primary screen (AID 1071).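 Also: score merges 667 nm spot intensity and signal to noise from triplicate slides.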 To be noted: higher = more signal.
Test [5] addresses Neurogenic locus notch homolog protein 2 (Homo sapiens) (UniProt Q04721). Nature of the test: small molecules binding Notch2 protein – biochemical, small-molecule microarray, 635 nm fluorescence, stem cell growth factors, primary screen (AID 1073). To be noted: higher = more signal.
Test [6] has as its target Pro-neuregulin-1, membrane-bound isoform (Homo sapiens) (UniProt Q02297). Nature of the test: small molecules binding neuregulin-1 protein – biochemical, small-molecule microarray, fluorescence 635/667, psychiatric disease protein project, primary screen (AID 1075).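 Also: score combines 667 nm spot fluorescence with signal to noise.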 To be noted: NRG1 binding, 635 nm fluorescence, higher = more signal.
Test [7] relates to Neuregulin-1 EGF-like domain. The test is described as follows: small molecules binding NRG1 EGF domain – biochemical, small-molecule microarray, 635 nm fluorescence, primary screen (AID 1081).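 Also: binding of the protein to compounds printed on small-molecule microarray slides.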 The note with it: higher = more signal.
Test [8] can be described thus: FRG1 expression reporter modulators in myotubes – cell-based, C2C12 myotubes, firefly/Renilla luciferase, luminescence, FRG1 inhibition for FSHD, primary screen (AID 1084). To be noted: FRG1 promoter luciferase, higher = more signal, called active from +8 up or from −8 down.
Test [9] is described as follows: small molecules captured by biotinylated probe aFST – biochemical, small-molecule microarray, fluorescence 635/667, stem cell growth factor project, primary screen (AID 1086).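 Also: score merges 667 nm fluorescence with signal-to-noise of each printed compound spot.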 To be noted: higher = more signal.
A short description of test [10]: binders of probe aHhip on microarray, primary screen, stem cell growth factor project, biochemical, small-molecule microarray, fluorescence 635/667 (AID 1087).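 Also: score merges spot fluorescence at 667nm with spot signal to noise ratio.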 The note with it: higher = more signal.
The test system of test [11] is PRMT1 (protein arginine N-methyltransferase 1). Nature of the test: small molecules binding arginine methyltransferase PRMT1 – biochemical, small-molecule microarray, 635 nm fluorescence, primary screen (AID 1088).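 Also: binding of Prmt1 protein to compounds spotted on small-molecule microarray slides.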 To be noted: higher = more signal.
Test [12] in a line: growth effects on S. cerevisiae YJM789 – YJM789 clinical isolate, OD600, 24 h, basal, primary screen (AID 1089).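 Also: growth of clinical yeast isolate S. cerevisiae YJM 789 seeded 1000 cells per well; test concentration not given here.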 The note with it: higher = more signal, called active from +8 up or from −8 down.
Test [13] in a line: S. pombe growth modifiers, basal conditions – strain 972, OD600, 24 h, no modulator, primary screen (AID 1090).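 Also: basal condition with compound alone and no growth modifier present; test concentration not given here.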 The note with it: S. pombe 972 growth, higher = more signal, called active from +8 up or from −8 down.
The nature of test [14]: budding yeast growth modifiers under rapamycin – strain BY4716, OD600, 96 h, primary screen (AID 1091). Also: test concentration not given here. The note with it: S. cerevisiae BY4716 + rapamycin, higher = more signal, called active from +8 up or from −8 down.
Test [15] deals with Torsin-1A-interacting protein 2 (Homo sapiens) (UniProt Q8NFQ8). Nature of the test: small molecules binding lysate-expressed LULL1 – cell lysate, human LULL1 lysate, 635/667 nm fluorescence, primary screen (AID 1092).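 Also: probe is lysate of COS7 cells overexpressing human LULL1; score merges per-feature 667 nm fluorescence with signal-to-noise.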 The note with it: small-molecule microarray, hLULL1 lysate binding, 635 nm fluorescence; higher = more signal.
Chain of Torsin-1A-interacting protein 2 (Homo sapiens) (Q8NFQ8 whole entry, looked up): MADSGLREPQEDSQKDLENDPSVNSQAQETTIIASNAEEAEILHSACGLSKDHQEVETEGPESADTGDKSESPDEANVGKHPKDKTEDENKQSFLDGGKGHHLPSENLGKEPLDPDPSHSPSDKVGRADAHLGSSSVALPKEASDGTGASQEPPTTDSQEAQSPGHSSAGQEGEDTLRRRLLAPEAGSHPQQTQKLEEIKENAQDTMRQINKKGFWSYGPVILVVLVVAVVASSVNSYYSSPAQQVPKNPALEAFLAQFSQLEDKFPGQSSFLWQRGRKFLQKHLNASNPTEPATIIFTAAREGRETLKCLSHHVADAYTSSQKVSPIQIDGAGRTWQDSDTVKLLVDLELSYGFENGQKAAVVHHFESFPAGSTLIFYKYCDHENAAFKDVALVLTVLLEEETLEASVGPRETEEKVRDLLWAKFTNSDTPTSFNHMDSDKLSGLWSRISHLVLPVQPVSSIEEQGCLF
A short description of test [16]: optical density change of DRC41 E. coli – strain DRC41, OD650, 24 h, E. coli filamentation project, primary screen (AID 1093).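 Also: MC1000 strain lacking acrAB efflux and sulA so SOS filamentation is blocked; test concentration not given here.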 The note with it: E. coli DRC41 growth, higher = more signal, called active from +8 up or from −8 down.
Test [17] is described as follows: probe aLefty2 binding to arrayed compounds – biochemical, biotinylated probe, 635/667 nm fluorescence, primary screen (AID 1094).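 Also: score merges spot fluorescence near 667 nm with spot signal-to-noise ratio.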 The note with it: small-molecule microarray, higher = more signal.
Test [18] deals with Noggin (protein binding on small-molecule microarray). Nature of the test: small molecules binding Noggin protein – biochemical, 635/667 nm fluorescence, primary screen (AID 1095).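 Also: score merges 667 nm feature fluorescence with signal to noise over triplicate slides.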 To be noted: 635 nm fluorescence, higher = more signal.
For test [19], the target named is Neurogenic locus notch homolog protein 3 (Homo sapiens) (UniProt Q9UM47). The test is described as follows: small molecules binding NOTCH3 protein – biochemical, 635/667 nm fluorescence, primary screen (AID 1096). To be noted: small-molecule microarray, 635 nm fluorescence, higher = more signal.
Chain of Neurogenic locus notch homolog protein 3 (Homo sapiens) (Q9UM47 whole entry, looked up): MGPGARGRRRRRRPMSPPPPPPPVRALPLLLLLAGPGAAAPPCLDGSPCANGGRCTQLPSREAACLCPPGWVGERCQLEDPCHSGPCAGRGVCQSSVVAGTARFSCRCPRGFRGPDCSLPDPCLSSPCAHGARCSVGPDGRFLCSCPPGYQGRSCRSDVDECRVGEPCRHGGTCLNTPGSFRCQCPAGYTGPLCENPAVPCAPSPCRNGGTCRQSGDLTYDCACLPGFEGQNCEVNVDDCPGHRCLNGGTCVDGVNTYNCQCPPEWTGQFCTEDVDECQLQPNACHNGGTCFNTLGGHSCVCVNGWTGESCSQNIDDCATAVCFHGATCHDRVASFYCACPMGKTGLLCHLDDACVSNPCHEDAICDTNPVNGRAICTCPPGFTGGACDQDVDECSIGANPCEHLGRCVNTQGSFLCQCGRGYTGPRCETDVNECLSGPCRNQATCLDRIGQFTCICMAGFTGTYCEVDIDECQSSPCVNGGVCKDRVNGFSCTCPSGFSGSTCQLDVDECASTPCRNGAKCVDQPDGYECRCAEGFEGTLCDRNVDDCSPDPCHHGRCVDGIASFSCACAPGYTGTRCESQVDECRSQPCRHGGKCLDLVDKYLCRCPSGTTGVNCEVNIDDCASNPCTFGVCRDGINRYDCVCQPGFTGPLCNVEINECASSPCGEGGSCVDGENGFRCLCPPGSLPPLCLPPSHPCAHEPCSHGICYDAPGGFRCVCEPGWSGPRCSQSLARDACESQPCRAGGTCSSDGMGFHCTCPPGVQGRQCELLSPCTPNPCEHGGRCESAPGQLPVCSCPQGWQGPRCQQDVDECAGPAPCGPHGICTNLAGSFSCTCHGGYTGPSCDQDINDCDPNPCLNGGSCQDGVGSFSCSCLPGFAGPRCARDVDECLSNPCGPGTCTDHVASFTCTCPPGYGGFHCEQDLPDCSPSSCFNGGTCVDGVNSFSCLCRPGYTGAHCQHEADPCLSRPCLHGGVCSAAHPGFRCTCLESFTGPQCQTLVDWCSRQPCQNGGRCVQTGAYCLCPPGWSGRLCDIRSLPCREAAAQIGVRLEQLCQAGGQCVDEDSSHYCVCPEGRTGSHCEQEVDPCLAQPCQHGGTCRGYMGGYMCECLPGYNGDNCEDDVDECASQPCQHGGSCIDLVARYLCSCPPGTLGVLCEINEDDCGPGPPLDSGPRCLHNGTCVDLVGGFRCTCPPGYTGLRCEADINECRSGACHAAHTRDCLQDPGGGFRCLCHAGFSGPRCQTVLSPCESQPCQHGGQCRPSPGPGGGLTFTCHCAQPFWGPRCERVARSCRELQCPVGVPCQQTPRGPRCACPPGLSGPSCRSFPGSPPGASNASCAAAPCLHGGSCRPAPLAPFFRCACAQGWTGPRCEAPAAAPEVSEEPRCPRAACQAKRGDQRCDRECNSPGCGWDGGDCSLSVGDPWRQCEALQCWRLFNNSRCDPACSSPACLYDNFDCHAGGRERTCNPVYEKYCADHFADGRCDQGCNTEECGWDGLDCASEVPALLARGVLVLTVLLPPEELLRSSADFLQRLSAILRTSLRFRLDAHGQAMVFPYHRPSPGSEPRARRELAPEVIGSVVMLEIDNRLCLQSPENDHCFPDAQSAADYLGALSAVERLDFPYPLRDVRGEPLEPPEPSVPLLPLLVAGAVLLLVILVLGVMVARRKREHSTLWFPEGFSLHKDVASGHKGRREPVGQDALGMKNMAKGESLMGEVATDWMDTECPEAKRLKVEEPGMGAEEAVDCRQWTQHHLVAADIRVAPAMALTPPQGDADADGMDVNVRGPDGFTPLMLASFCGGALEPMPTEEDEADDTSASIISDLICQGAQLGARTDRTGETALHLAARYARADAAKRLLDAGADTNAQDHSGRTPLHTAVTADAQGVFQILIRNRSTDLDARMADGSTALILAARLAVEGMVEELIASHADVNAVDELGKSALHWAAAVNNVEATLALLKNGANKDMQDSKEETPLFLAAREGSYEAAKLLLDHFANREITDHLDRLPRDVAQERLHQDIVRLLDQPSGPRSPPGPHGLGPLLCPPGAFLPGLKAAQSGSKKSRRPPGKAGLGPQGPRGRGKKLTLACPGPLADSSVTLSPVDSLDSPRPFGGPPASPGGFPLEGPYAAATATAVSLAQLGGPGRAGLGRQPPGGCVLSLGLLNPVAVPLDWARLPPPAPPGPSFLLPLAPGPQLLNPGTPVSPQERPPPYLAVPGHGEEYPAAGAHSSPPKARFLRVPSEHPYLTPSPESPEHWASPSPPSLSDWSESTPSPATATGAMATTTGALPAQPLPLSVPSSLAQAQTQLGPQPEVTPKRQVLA
The nature of test [20]: probe aEGFR binding to arrayed compounds – biochemical, biotinylated probe, 635/667 nm fluorescence, primary screen (AID 1097).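 Also: probe is a biotinylated anti-EGFR antibody binding compounds printed on slides; score combines fluorescence near 667 nm and signal to noise of each spot.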 The note with it: small-molecule microarray, higher = more signal.

Chain of Pro-neuregulin-1, membrane-bound isoform (Homo sapiens) (Q02297 whole entry, looked up, the tested form may be a part, canonical isoform): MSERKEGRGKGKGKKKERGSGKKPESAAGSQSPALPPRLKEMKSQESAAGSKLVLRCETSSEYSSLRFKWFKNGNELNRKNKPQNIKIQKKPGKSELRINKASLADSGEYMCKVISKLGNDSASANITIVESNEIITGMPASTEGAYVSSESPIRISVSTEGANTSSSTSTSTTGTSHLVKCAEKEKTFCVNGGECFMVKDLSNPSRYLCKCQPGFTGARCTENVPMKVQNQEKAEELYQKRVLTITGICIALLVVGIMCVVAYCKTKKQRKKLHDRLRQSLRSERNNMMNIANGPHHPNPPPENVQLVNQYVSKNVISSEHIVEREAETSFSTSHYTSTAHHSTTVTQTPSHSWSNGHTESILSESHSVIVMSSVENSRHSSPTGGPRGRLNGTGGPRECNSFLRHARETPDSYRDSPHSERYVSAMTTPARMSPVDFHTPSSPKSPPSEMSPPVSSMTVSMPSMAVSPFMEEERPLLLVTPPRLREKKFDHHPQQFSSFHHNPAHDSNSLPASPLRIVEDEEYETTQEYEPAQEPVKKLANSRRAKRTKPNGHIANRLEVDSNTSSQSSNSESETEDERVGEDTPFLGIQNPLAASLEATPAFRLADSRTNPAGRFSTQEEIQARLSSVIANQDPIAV

Take `CC(C)C(O)C1C=CC2C(=O)NC(=O)C2N1Nc1ccccn1` (stereo not given): the composite z-score in [1] is 0.359; in test [2], -0.103; in [3], -0.0502; in test [4], 0.138; in [5] it was 0.926; in [6], 0.306. The composite z-score in [7] turned out to be 1.1; in test [9], 0.547; in [10] it was 0.151; in test [11], 0.522; in [15] it was 1.92; in [17], 0.0894. Also, the composite z-score in test [18] was -0.0878; in test [19], 0.301; in test [20] it was -0.109. The z-score was 0.944 (inactive) in test [8]; 1.02 (inactive) in [12]; 1.68 (inactive) in test [13]; 0.56 (inactive) in [14]; -0.847 (inactive) in [16].
With `Cc1ccc(F)cc1S(=O)(=O)N[C@H]1CCN(Cc2ccc(OC(C)C)cc2)C1`, the composite z-score in [1] is -0.347; in [2] it was 0.325; in test [3] it was -0.201; in test [4], -0.0293; in [5], -0.563; in test [6] it was -0.0273. In addition, the composite z-score in test [7] is 0.629; in [9] it was 0.101; in test [10], -0.132; in [11], 1.48; in test [15], 1.17; in test [17], -0.218. The composite z-score was 1.41 in test [18], 0.0527 in test [19] and -0.18 in test [20]. Also, the z-score in test [8] is -1.84 (inactive); in test [12] it was -1.09 (inactive); in test [13], -13.1 (active); in [14], -1.03 (inactive); in test [16], -2.66 (inactive).
`C=CCOC(=O)[C@@H]1[C@H]2C(=O)O[C@H](c3ccccc3)[C@H](c3ccccc3)N2[C@H](c2ccc(OCCOC(=O)[C@H]3C[C@H]4C(=O)NCC(=O)N4[C@H]3c3cccc(OCCO)c3)cc2)[C@@]12C(=O)Nc1ccc(I)cc12`: the composite z-score in test [1] was -0.0708; in test [2], 0.727; in test [3] it was -0.0383; in [4], -0.0265; in test [5] it was 0.593; in test [6], 1.16. The composite z-score was 1.23 in [7]; 0.275 in [9]; -0.0296 in test [10]; 1.54 in [11]; 2.7 in [15]; -0.0809 in [17]. For the same molecule, the values for the composite z-score in test [18], in test [19] and in [20] were 0.963, 1.1 and 0.0712, respectively. The z-score was 0.779 (inactive) in test [8]; 0.787 (inactive) in [12]; 1.44 (inactive) in test [13]; 3.6 (inactive) in test [14]; 0.002 (inactive) in [16].
With `O=C1C[C@@](C(=O)O)(c2ccc([N+](=O)[O-])cc2)[C@@H](c2ccc(CO)cc2)N1C1CCCCC1`, the composite z-score in test [1] is -0.0207; in [2], 0.748; in test [3], 0.137; in test [4], 0.687; in test [5] it was 1.46; in test [6] it was 1.63. Further, the composite z-score in test [7] is 1.21; in test [9], 0.905; in test [10], -0.0645; in test [11] it was 1.54; in [15], 3.12; in test [17], 0.0909. For the same molecule, the values for the composite z-score in test [18], in [19] and in test [20] were 0.333, 1.15 and -0.0409, respectively. The z-score in [8] was -0.118 (inactive); in [12] it was 1.24 (inactive); in [13], -1.36 (inactive); in test [14], 1.05 (inactive); in test [16], 0.397 (inactive).
For the molecule `C=C(C)[C@@H]1CC=C(C(O)C2C=CC3C(=O)N(C)C(=O)C3N2Nc2ccc([N+](=O)[O-])cc2[N+](=O)[O-])CC1` (stereo not given in full), the composite z-score is 0.661 in test [1]; 0.294 in test [2]; -0.144 in test [3]; 0.431 in test [4]; 1.68 in test [5]; 1.74 in test [6]. The composite z-score in test [7] is 1.36; in test [9], 1.46; in test [10] it was -0.0003; in [11] it was 1.32; in test [15] it was 3.52; in test [17], 0.519. Further, the composite z-score in test [18] was determined as 0.263; in test [19] it was 1.07; in [20] it was 0.358. Besides, the z-score in test [8] is 0.404 (inactive); in [12], 0.513 (inactive); in test [13], 1.79 (inactive); in test [14], 0.966 (inactive); in test [16], -0.476 (inactive).
As to `[N-]=[N+]=Nc1ccccc1[C@@H]1OC(c2ccc(OCCCO)cc2)=N[C@]1(CCS(=O)(=O)c1ccccc1)C(=O)NCC(O)CO` (stereo not given in full), the composite z-score is 0.158 in [1]; 0.372 in test [2]; -0.0125 in test [3]; 0.0835 in [4]; 0.209 in [5]; 1.05 in test [6]. For the same molecule, the composite z-score is 1.21 in test [7]; 0.283 in test [9]; 0.0401 in test [10]; 0.856 in test [11]; 3.1 in [15]; -0.116 in test [17]. Also, the composite z-score in test [18] is 0.351; in test [19], 0.0354; in [20], -0.147. The z-score in test [8] is -0.463 (inactive); in test [12], 0.678 (inactive); in test [13], 0.636 (inactive); in test [14], 0.347 (inactive); in test [16], 0.679 (inactive).
